This note sets out measurements from PubChem BioAssay.

Experiment [1] has as its target 6-phosphogluconate dehydrogenase, decarboxylating (Homo sapiens) (UniProt P52209). The experiment can be described thus: 6PGD enzyme inhibitors, primary screen, biochemical, human, recombinant enzyme, NADPH absorbance (AID 1159550). The note with it: recombinant 6PGD, NADPH absorbance 341 nm; at 10 µM; stronger effect = higher value.
Experiment [2] is described as follows: stimulators of insulin release from INS-1E, primary screen, cell-based, 5 mM glucose, NPC library (AID 1117329;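 active means compound raises insulin release from rat beta cells at 5 mM glucose, no numeric limit stated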). The note with it: rat INS-1E insulin secretion, at 10 µM, stronger effect = higher value.
Experiment [3] in a line: growth inhibition of GSK3B-pretreated HCT116 cells – cell-based, CellTiter-Glo, 0.2 to 20 µM (AID 1117336;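 active means compounds lowering colon cancer cell viability after pretreatment blocking the GSK3B kinase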). The note with it: HCT116 viability after GSK3B inhibitor, at 20 µM, stronger effect = higher value. For orientation: ATP-based viability assays read luminescence as a measure of living cells.
Experiment [4] is described as follows: inhibition of endothelial tube formation, primary screen, imaging, VEGF stimulated, CD31 staining, tube area, NPC library (AID 1117340;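 active means compound that reduces growth-factor-driven endothelial tube area in a mixed cell culture, no cutoff stated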). The note with it: VEGF-stimulated ADSC/ECFC co-culture, at 10 µM, stronger effect = higher value.
A short description of experiment [5]: glucagon-like peptide 1 release enhancers, primary assay, NCI-H716 cell line, NPC library (AID 1117341;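 active means compound raises GLP1 secretion from the human gut endocrine cells, with no numeric limit stated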). The note with it: NCI-H716 cells, at 10 µM, stronger effect = higher value.
Experiment [6] can be described thus: HCT116 colon cancer cell growth inhibition, primary screen, CellTiter-Glo luminescence, NPC library (AID 1117342;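 active means compounds that lower survival of HCT116 colon cancer cells in the luminescence readout, no numeric limit stated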). The conditions noted are these: at 20 µM (top of the series).
Experiment [7] in a line: CellTiter-Glo luminescent readout of SW480 viability loss, NPC library primary (AID 1117343;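 active means compounds that lower viability of the colon cancer cells in the luminescence readout, with no numeric limit stated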). The conditions noted are these: CellTiter-Glo luminescence; at 20 µM (top of the series) unless noted.
Experiment [8] is described as follows: decreased DLD-1 cellular survival, CellTiter-Glo luminescent readout, NPC compound collection, primary HTS (AID 1117346;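 active means compounds that lower survival of DLD-1 colon cancer cells in the luminescence readout, no cutoff given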). The conditions noted are these: DLD-1 viability, CellTiter-Glo luminescence; at 20 µM (top of the series).
Experiment [9] is described as follows: differential killing of epithelial or mesenchymal cells, primary screen, imaging, PC-3E GFP, TEM4-18 mCherry, co-culture (AID 1345086;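 active means compounds killing one labelled cell type while sparing the other, by normalised counts and ratio limits, not self-fluorescent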;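 on all read-outs here: cells exposed to compound for 72 h before imaging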;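 on red/green cell ratio (normalised): normalised mesenchymal count divided by normalised epithelial count so high means epithelial killing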). The conditions noted are these: imaging cell counts, at 1 µM; for red/green cell ratio (normalised): actives lie on both sides, counts scaled to control wells, 1 = unselective.
A short description of experiment [10]: survival rescue of mitochondrial mutant cells in low glucose, primary screen, MELAS cybrids, Rieske KO mouse fibroblasts, CellTiter-Glo (AID 1508586;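 active means mean z-score across replicates of 1.96 or higher in either the MELAS or the Rieske mutant cell line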;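 further: z relative to plate mean and SD of compound and empty wells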).
Experiment [11] deals with NAD(+) hydrolase SARM1 (Homo sapiens) (UniProt Q6SZW1). Nature of the experiment: SARM1 TIR NADase inhibitors, cell lysate, NAD-Glo luminescence (AID 1508614;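 active means compound whose remaining NAD level is above about 45 nM, limit read from the data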). The note with it: SAM-TIR HEK293T lysate NADase, at 1 µM, stronger effect = higher value.
Experiment [12] deals with Mitogen-activated protein kinase 7 (Homo sapiens) (UniProt Q13164). Nature of the experiment: ERK5 transactivation activators in reporter cells, primary screen, cell-based, HTS (AID 1508626;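 active means luciferase signal above three times the same-plate solvent-only control wells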;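 further: luciferase driven by Gal4-ERK5 fusion binding five Gal4 sites before minimal TATA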). The conditions noted are these: HeLa Gal4-ERK5 transactivation, 18 h, at 5 µM, stronger effect = higher value.
Experiment [13] is described as follows: viability rescue of complex I mutant cybrids, primary screen, cell-based, galactose medium, ATP luminescence (AID 1645843;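 active means z-score of at least 1.8 in each of two replicates, scored against plate mean and spread of sample wells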;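 further: positive z means more ATP and so rescue of galactose-driven cybrid death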). The conditions noted are these: complex I mutant cybrid cells, 72 h, stronger effect = higher value.
Experiment [14] is described as follows: liver-stage malaria parasite growth inhibition, primary screen, cell-based, HepG2, luciferase luminescence, HepG2 viability (AID 624349; in the data active means parasite load remaining mostly below about 12%, no sharp cut-off; inactive means mostly above about 10%;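 further: 100% = mean of DMSO negative control wells on the same plate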). The conditions noted are these: P. berghei liver stage in HepG2, luciferase luminescence, concentration not given here; parasite load remaining: stronger effect = lower value; viability: measured here: HepG2 viability without parasites.

Experiment [15] can be described thus: sensitizers of A549 cells to miR-34 induction, primary screen, imaging, A549 dox-inducible miR-34, nuclei and caspase counts (AID 1347080;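 active means compounds whose cell count with miR-34 switched on is under 0.7 times the count with it off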). The conditions noted are these: A549 miR-34 inducible, Hoechst nuclei count, 48 h.
For experiment [16], the system named is Hepatitis C virus NS3 helicase. Nature of the experiment: HCV NS3 helicase inhibitors, primary screen, biochemical, fluorescence polarization, NIH Clinical Collection (AID 743270; call rule not given here). The conditions noted are these: NS3 helicase binding to Cy5-dT15 DNA, stronger effect = higher value, concentration not given here. For orientation: Polarisation of emitted light reports the rotation of a fluorescent probe.

The nature of experiment [17]: modulation of C. elegans fzo-1 (AID 1259413; call rule not given here;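 further: fzo-1 mutant C. elegans worms in liquid wells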). The conditions noted are these: C. elegans fzo-1 modulator screen, mean read-out; stronger effect = higher value.
The mark [18] stands for this setting: measured here: epithelial PC-3E GFP cell survival.
The mark [19] stands for this setting: measured here: mesenchymal TEM4-18 mCherry cell survival.
Where [20] appears, read: MELAS cybrid survival, CellTiter-Glo 48 h, stronger effect = higher value.
[21] abbreviates: Rieske KO mouse fibroblast survival, CellTiter-Glo 72 h.
Setting [22] is: stronger effect = lower value, cell number ratio, induced over uninduced.
Where [23] appears, read: measured here: relative caspase fold change +Dox/-Dox.
Where [24] appears, read: measured here: total cells with miR-34 induction, stronger effect = lower value.
The mark [25] stands for this setting: measured here: total cells without miR-34 induction.

“And” between values parts separate entries of the source, which are not always exact repeats. Equal entries are not always repeated. The source made the active and inactive calls.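 How the source made its calls, unless noted: active means at least 20% inhibition of 6-phosphogluconate dehydrogenase activity; inactive means the rest.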 Where a SMILES comes first, the peptide text is derived from it.

Chain of 6-phosphogluconate dehydrogenase, decarboxylating (Homo sapiens) (P52209 whole entry, looked up): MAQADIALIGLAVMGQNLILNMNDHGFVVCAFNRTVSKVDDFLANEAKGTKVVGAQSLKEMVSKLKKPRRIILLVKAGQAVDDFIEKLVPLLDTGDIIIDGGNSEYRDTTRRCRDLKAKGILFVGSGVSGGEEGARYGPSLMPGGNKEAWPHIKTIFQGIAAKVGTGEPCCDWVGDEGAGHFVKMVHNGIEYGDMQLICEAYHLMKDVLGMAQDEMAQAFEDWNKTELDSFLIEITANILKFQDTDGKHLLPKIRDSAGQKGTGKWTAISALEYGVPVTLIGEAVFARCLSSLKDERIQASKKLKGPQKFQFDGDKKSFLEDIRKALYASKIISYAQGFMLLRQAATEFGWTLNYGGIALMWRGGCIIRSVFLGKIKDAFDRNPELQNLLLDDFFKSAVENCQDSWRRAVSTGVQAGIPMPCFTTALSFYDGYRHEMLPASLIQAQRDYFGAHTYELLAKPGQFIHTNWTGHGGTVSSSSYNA
Chain of NAD(+) hydrolase SARM1 (Homo sapiens) (Q6SZW1 whole entry, looked up, the tested form may be a part): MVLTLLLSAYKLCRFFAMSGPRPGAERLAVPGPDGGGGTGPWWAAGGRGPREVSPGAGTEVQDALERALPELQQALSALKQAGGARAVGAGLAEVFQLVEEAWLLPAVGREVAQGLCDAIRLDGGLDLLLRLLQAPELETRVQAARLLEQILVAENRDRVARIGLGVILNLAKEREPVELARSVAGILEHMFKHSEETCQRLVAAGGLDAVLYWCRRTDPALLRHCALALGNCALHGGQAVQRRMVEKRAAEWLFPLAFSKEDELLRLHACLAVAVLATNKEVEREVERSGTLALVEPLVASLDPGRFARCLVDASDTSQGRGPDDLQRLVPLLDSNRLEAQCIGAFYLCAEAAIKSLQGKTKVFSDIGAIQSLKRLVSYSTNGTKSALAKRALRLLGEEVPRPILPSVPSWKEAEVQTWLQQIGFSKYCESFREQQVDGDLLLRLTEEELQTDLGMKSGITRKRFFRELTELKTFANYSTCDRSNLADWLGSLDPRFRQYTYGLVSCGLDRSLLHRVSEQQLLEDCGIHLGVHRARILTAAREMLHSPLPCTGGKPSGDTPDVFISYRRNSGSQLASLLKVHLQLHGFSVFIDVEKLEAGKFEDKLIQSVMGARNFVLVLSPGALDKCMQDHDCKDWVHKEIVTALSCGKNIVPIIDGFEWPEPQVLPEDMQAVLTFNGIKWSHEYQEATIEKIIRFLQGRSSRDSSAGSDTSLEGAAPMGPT
Chain of Mitogen-activated protein kinase 7 (Homo sapiens) (Q13164 whole entry, looked up, the tested form may be a part): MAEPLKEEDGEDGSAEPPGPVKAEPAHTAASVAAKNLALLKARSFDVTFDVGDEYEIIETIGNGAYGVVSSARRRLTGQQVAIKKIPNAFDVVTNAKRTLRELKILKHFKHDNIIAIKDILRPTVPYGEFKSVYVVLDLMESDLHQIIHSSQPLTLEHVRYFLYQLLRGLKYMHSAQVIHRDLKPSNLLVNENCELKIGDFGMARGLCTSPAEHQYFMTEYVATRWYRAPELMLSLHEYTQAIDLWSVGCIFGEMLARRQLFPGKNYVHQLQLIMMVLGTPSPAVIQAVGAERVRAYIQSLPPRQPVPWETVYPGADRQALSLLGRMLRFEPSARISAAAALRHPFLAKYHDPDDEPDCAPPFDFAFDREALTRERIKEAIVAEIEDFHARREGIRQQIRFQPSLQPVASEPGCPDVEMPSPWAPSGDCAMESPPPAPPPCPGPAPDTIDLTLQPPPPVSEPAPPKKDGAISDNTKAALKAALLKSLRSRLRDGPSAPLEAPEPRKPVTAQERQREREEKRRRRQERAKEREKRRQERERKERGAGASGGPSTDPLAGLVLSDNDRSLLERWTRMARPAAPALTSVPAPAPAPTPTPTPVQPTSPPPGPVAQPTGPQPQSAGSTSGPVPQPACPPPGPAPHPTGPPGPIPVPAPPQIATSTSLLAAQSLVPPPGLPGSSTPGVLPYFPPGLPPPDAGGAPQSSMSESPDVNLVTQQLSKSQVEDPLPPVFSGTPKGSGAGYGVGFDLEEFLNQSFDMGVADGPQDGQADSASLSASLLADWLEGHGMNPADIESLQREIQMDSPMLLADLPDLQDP

In general, inhibition refers to the relative decrease from the control value, in per cent. Turning to `CC12CCC3c4ccc(OC(=O)c5ccccc5)cc4CCC3C1CCC2=O` (centres undefined), in experiment [1], the inhibition was -9.5% (inactive).

With `CC(C)(C)c1ccc(C(O)CCCN2CCC(C(O)(c3ccccc3)c3ccccc3)CC2)cc1` (centres undefined), the insulin secretion stimulation in experiment [2] is 5.9% (inactive). Besides, in experiment [3], the viability decrease was 101% (active). Besides, the tube area decrease in experiment [4] is 98.4% (active). The GLP1 secretion stimulation in [5] is 70% (active). Also, the inhibition of viability in experiment [6] is 102% (active). Moreover, the viability decrease (inhibition) in [7] is 142% (active); in [8], 103% (active). Also, in experiment [9], the red/green cell ratio (normalised) is 0.94 (inactive). Moreover, the normalised cell number in [9] (setting [18]) was found to be 1.26; in [9] (setting [19]), 1.18. The z-score is -0.29 (inactive) and -0.00284 (inactive) in [10] (setting [20]); 1.02 and 1.14 in experiment [10] (setting [21]); -1.31 (inactive) and 0.135 (inactive) in experiment [13]. In addition, the remaining NAD in [11] is 10 nM (inactive). In addition, the luciferase signal in experiment [12] was 108 AU (inactive).

Broadly, the viability is a read-out of living cells in per cent, often relative to untreated cells. On to `NCCCC(O)(P(=O)(O)O)P(=O)(O)O`, for which, in experiment [14], the parasite load remaining is 53.9% (inactive) and 32.7% (inactive). Moreover, in [14], the viability is 103% and 67.5%. Also, the insulin secretion stimulation in experiment [2] was 2.3% (inactive). In addition, in [3], the viability decrease is 6.9% (inactive). Further, the tube area decrease in experiment [4] is -27.4% (inactive). Moreover, the GLP1 secretion stimulation in experiment [5] is 1.2% (inactive). Also, in experiment [6], the inhibition of viability was 1.17% (inactive). Besides, the viability decrease (inhibition) is -1.7% (inactive) in [7] and -3.8% (inactive) in experiment [8]. In addition, in [9], the red/green cell ratio (normalised) is 1.07 (inactive). The normalised cell number was found to be 1 in [9] (setting [18]) and 1.08 in experiment [9] (setting [19]). Besides, the fold change in experiment [15] (setting [22]) was 1.41 (inactive) and 0.87 (inactive) and 0.867 (inactive); in [15] (setting [23]) it was 0.419 and 4.85 and 1.52. For the same compound, the cell count in [15] (setting [24]) is 8960 and 12100 and 9780; in experiment [15] (setting [25]), 6340 and 13900 and 11300. Further, the z-score is 0.332 (inactive) and -1.05 (inactive) and 0.581 (inactive) in [10] (setting [20]); 0.0856 and -0.0862 and 0.207 in experiment [10] (setting [21]); -2.05 (inactive) and 0.675 (inactive) in experiment [13]. Further, in experiment [11], the remaining NAD is 10 nM (inactive). Further, in experiment [12], the luciferase signal is 144 AU (inactive).

`CC1(C)C(=O)[C@H]2C[C@]3(O)C4=CC(=O)O[C@@H](c5ccoc5)[C@@]4(C)CCC3[C@](C)(C2=O)[C@H]1CC(=O)O` (some centres undefined): the inhibition in experiment [1] is -7.25% (inactive).

Take `CC(C)(C)CC(C)(C)c1ccc(OCCOCC[N+](C)(C)Cc2ccccc2)cc1`: the insulin secretion stimulation in [2] was 4.2% (inactive). Moreover, in experiment [3], the viability decrease was 102% (active). In addition, the tube area decrease in experiment [4] is 110% (active). Moreover, in experiment [5], the GLP1 secretion stimulation is 89.6% (active). Moreover, the inhibition of viability in experiment [6] is 103% (active). In addition, the viability decrease (inhibition) in [7] is 145% (active); in experiment [8], 106% (active). Also, the inhibition in experiment [1] was -3.07% (inactive). In addition, the fold change in experiment [15] (setting [22]) is 0.798 (inactive) and 0.823 (inactive) and 0.768 (inactive); in [15] (setting [23]), 1.51 and 1.83 and 3.74. In addition, the cell count in [15] (setting [24]) was 2760 and 5310 and 8060; in [15] (setting [25]) it was 3460 and 6450 and 10500. The z-score in experiment [10] (setting [20]) is -0.38 (inactive) and -2.14 (inactive); in experiment [10] (setting [21]) it was -0.151 and 1.32. In addition, the remaining NAD in experiment [11] was 13 nM (inactive). Further, the luciferase signal in experiment [12] is 44 AU (inactive).

On to `O=C(O)CCn1c2c(c3ccccc31)C[C@H](NS(=O)(=O)c1ccc(F)cc1)CC2`, for which the insulin secretion stimulation in [2] is 0.95% (inactive). The viability decrease in experiment [3] was 8.7% (inactive). Further, in experiment [4], the tube area decrease is -6.1% (inactive). The GLP1 secretion stimulation in experiment [5] was -0.3% (inactive). Further, in experiment [6], the inhibition of viability is 5.1% (inactive). Moreover, the results for the viability decrease (inhibition) in [7] and in experiment [8] were -25.4% (inactive) and -0.3% (inactive), respectively. Also, the fold change in experiment [15] (setting [22]) was 0.961 (inactive); in [15] (setting [23]), 0.911. The cell count was 5630 in experiment [15] (setting [24]) and 5850 in experiment [15] (setting [25]).

Take `C[C@@H]1[C@H]2[C@H](O[C@@H]3O[C@H](CO)[C@@H](O)[C@H](O)[C@H]3O)OC=C(C(=O)O)[C@H]2C[C@@H]1O`: in [1], the inhibition is 16.7% (inactive).

As for `CC(C)=CCc1c(O)cc(C)oc1=O`, the inhibition in experiment [1] was -5.39% (inactive).

Turning to `COc1ccc(-c2coc3c(OC)c(OC)cc(OC)c3c2=O)cc1`, the inhibition in experiment [1] was 4.09% (inactive).

With `CC12CCC3c4ccc(O)cc4CCC3C1CCC2OC(=O)CCC1CCCC1` (centres undefined), in [1], the inhibition is -3.96% (inactive).

Turning to `CC(=O)Oc1ccc2c(c1)CCC1C2CCC2(C)C(OC(C)=O)CCC12` (centres undefined), in [1], the inhibition is 3.64% (inactive).

As for `CC1=C(/C=C/C(C)=C/C=C/C(C)=C\C(=O)O)C(C)(C)CCC1`, the inhibition in [16] was 0.45% (inactive); in [1], 16.8% (inactive). In experiment [17], the mean signal is 236 (inactive). The red/green cell ratio (normalised) in [9] is 1.29 (inactive). For the same compound, the normalised cell number in experiment [9] (setting [18]) was 0.91; in experiment [9] (setting [19]), 1.18. Moreover, the z-score was -0.17 (inactive) in experiment [10] (setting [20]); -0.281 in experiment [10] (setting [21]); 1.53 (inactive) and -0.905 (inactive) in experiment [13]. Further, in [11], the remaining NAD was 10 nM (inactive). The luciferase signal in [12] was 48 AU (inactive).

As to `N[C@@H](Cc1ccccc1)C(=O)N[C@@H](Cc1ccc(O)cc1)C(=O)O` (H-Phe-Tyr-OH), in experiment [1], the inhibition is -6.19% (inactive).

For the compound `COc1ccc(/C=C/C(=O)Nc2ccccc2C(=O)O)cc1OC`, the parasite load remaining in experiment [14] is 13.7% (inactive) and 10.8% (inactive) and 12.8% (inactive). In experiment [14], the viability is 99.2% and 76.6% and 140%. Moreover, the inhibition in [16] was 0.4% (inactive); in experiment [1] it was 5.84% (inactive). The mean signal in experiment [17] is 225 (inactive). For the same compound, the red/green cell ratio (normalised) in experiment [9] is 0.8 (inactive). Further, the normalised cell number in experiment [9] (setting [18]) was found to be 1.21; in experiment [9] (setting [19]), 0.98. Besides, the z-score in experiment [10] (setting [20]) was 0.761 (inactive) and 0.318 (inactive); in [10] (setting [21]), -0.0722 and 0.758; in [13], 1.34 (inactive) and 0.925 (inactive) and 0.79 (inactive). Besides, the remaining NAD in experiment [11] was 10 nM (inactive).
